Molecules are shown by their SMILES. Results filed as inconclusive are left out. Active and inactive are the calls of the source. Calls come from the whole dose curve; as a rule, active = well fitted curve in the direction sought with a large enough effect; inconclusive = small, poorly fitted or top-dose-only effect, or effect the other way, or another doubt; inactive = no such curve, though single readings can be large or run the other way.

The target in this assay is Alpha-galactosidase A (Homo sapiens) (UniProt P06280). In words: Confirmation of Inhibitors of Human alpha-Galactosidase Using Spleen Homogenate. Conditions: alpha-galactosidase enzyme activity; series mostly up to 56.2 µM. Summed up: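 AC50 values come from Hill-equation fits of normalised 4-methylumbelliferone fluorescence (365/440 nm, read after NaOH/glycine stop). Enzyme source: spleen homogenate; substrate 1 mM final; pH 5.0 citrate buffer; 40 min at 37C; compound titration 0.5 nM–58 uM.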
Chain of Alpha-galactosidase A (Homo sapiens) (P06280 32-429 limits assumed): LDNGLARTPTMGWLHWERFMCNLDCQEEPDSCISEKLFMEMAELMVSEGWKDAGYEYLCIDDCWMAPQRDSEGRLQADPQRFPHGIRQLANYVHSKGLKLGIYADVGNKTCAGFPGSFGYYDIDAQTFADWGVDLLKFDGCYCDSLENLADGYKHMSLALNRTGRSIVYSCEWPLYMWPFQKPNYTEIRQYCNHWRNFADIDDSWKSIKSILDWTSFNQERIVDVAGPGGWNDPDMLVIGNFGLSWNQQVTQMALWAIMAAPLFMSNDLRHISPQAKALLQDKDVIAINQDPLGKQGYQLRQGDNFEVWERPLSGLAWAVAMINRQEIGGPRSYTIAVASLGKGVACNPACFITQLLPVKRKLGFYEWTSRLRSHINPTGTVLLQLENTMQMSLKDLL
Regarding `O=c1oc2ccccc2cc1-c1csc(Cc2nc3c(s2)CCCC3)n1`, the result was inactive. On to `O=C(O)c1cc2c(ccc3ccccc32)o1`, for which the result was inactive. Take `C=CCSc1nc(-c2ccc3c(c2)OCO3)cc(C(F)(F)F)c1C#N`: the call was inactive. As for `O=C(NC1=NCCS1)C1Cc2ccccc2CN1C(=O)c1ccccc1` (stereo not drawn), the entry is “inactive”; as for `O=c1oc2ccccc2cc1-c1nc2c(s1)CCc1ccccc1-2`, “inactive”. As for `O=S(=O)(c1cccnc1)N1CCOCC1`, the outcome was inactive. With `CCc1sc(-c2cc3cccc(OC)c3oc2=O)nc1-c1ccccc1`, the result was inactive.

Consider `N#Cc1c(-c2ccccc2)nc(SCc2nc(N)nc(N3CCCCC3)n2)[nH]c1=O`, for which the compound was classed as inactive. Consider `COc1cccc2ccc(/C=C/c3ccc4c(c3)OCO4)nc12`, for which the result was inactive. For the compound `O=C(O)Cn1nnnc1SCC(=O)Nc1ccc(OC(F)(F)F)cc1`, the outcome was inactive. `Cc1ccc(-c2nc(-c3cc4cc(Cl)ccc4oc3=O)sc2C)cc1`: the call was inactive. For the compound `CCOc1cc(CNc2ccc(O)cc2)cc(Cl)c1OCc1ccccc1`, the result was inactive.

On to `CCc1cc(-c2n[nH]c(C)c2-c2nc3ccccc3n2C)c(O)c(CN2CCN(C)CC2)c1O`, for which the call was inactive. Regarding `O=C(Cc1ncc(C(F)(F)F)cc1Cl)NCCc1ccccc1`, the compound was called inactive.

As to `O=c1oc2ccc(Br)cc2cc1-c1nc2c(s1)CCc1ccccc1-2`, the outcome was inactive.

For the compound `O=S(=O)(c1ccc2c(c1)C(=NNc1ccccc1)c1cc(S(=O)(=O)N3CCOCC3)ccc1-2)N1CCOCC1`, the outcome was inactive. Regarding `CCOC(=O)Nc1ccc2c(c1)N(C(=O)CN(CC)CC)c1ccccc1CC2`, the compound was classed as inactive. Take `O=S(=O)(c1ccc(Br)cc1)N1CCOCC1`: the compound was called inactive.

The values are drawn from PubChem BioAssay AID2108 (National Center for Advancing Translational Sciences (NCATS), 2009).
